This is a sample that favours compounds with a hit; in the whole collection about 3.6% have one here.
PHOSPHO1 block – PubChem AID 1565. recombinant PHOSPHO1, absorbance phosphatase assay. inhibition, % at 13.3 µM. 290,000 tested, 1.1% active; in the data active = inhibition above about 60%
Target sequence (Q8TCT1 whole entry, looked up): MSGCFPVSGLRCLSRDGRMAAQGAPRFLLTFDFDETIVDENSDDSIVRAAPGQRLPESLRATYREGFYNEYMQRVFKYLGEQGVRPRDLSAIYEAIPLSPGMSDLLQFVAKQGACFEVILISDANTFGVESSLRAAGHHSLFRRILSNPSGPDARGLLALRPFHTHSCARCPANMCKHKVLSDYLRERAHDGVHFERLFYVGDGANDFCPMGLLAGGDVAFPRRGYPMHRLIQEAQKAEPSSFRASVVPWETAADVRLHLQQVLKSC
Wnt bcat act – Wnt/beta-catenin pathway activators, primary screen, cell-based, plate reader, single point. AID 743398, 2014. 300,000 tested, 1.2% active. Wnt/beta-catenin reporter cell assay, activator. activation, % at 9.35 µM; in the data active = activation above about 30%, passing the limit was not always enough; inconclusive = no clear call, values can overlap the other calls
A3A deaminase – APOBEC3A ssDNA deaminase inhibitors, primary screen, selectivity assay for APOBEC3G inhibitor project, biochemical, FAM/TAMRA oligo cleavage fluorescence | recombinant A3A, FAM/TAMRA ssDNA deamination fluorescence | inhibition, % at 20 µM | 330,000 tested, 0.41% active | AID 493011, 2011;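 active = at least 40% inhibition at 20 µM here, with at most 30% in a related deaminase screen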
APOBEC3G inh – APOBEC3G DNA deaminase inhibitors, primary screen, biochemical, fluorescence, single-stranded DNA substrate, uHTS | DNA dC->dU-editing enzyme APOBEC-3G (Homo sapiens), Q9HC16 | recombinant A3G, ssDNA deamination FAM/TAMRA fluorescence | inhibition, % at 20 µM | 330,000 tested, 0.28% active;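 active = inhibition of at least 40% at 20 µM, with no more than 30% in the related APOBEC3A deaminase screen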
Target sequence (Q9HC16 whole entry, looked up): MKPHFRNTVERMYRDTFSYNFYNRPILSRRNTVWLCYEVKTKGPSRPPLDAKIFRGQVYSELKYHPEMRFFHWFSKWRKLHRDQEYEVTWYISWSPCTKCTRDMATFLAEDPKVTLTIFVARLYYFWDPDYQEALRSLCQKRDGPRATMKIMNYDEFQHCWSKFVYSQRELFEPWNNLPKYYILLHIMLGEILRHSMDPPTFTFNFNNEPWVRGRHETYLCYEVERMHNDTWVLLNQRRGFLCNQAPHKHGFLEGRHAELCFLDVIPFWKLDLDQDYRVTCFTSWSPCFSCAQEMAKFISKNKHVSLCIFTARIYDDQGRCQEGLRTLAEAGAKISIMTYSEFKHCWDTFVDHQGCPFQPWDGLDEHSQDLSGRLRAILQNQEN
MITF TRPM1 HTS – activators of MITF-driven TRPM1 promoter reporter, primary screen, cell-based, SK-MEL-5, luciferase, single point. 300,000 tested, 0.75% active. SK-MEL-5 TRPM1-promoter luciferase, 24 h; % of positive control, neutral wells = 0. activation, % at 12.5 µM. AID 588334, 2011;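 active = mean activation of at least 80% with every replicate also reaching 80%; inconclusive = mean reaches 80% but some replicate falls short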
esBAF inh – Bmi1 luciferase reporter increase in mESCs, primary screen, esBAF inhibitor project, mouse ES cells, Bmi1 luciferase knock-in, single point; 24 h; 100% = twice the neutral-well signal; reporter increase, % at 12.5 µM; 350,000 tested, 2% active; AID 602393, 2012; in the data active = activation above about 40%; inconclusive = no clear call, values can overlap the other calls;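 note: a rise in the Bmi1 reporter signal indicates esBAF inhibition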
Numbers stand for hits; . = inactive; ? = inconclusive; / = no result shown.

SMILES | PHOSPHO1 block | Wnt bcat act | A3A deaminase | APOBEC3G inh | MITF TRPM1 HTS | esBAF inh
O=C(NC(=S)Nc1ccccc1Cl)c1ccco1 | . | . | . | . | . | 58
CCCCOC(=O)Nc1ccc2c(C)cc(=O)oc2c1 | . | 59 | . | . | / | 68
C[C@H]1c2cccc(O)c2C(=O)C2C(=O)C3(O)C(=O)C(C(N)=O)C(=O)[C@@H](N(C)C)[C@@H]3[C@@H](O)[C@@H]21 (stereo partly drawn) | / | . | . | . | . | .
O=C(C=Cc1ccc2c(c1)OCO2)C=Cc1ccc2c(c1)OCO2 | / | . | / | / | / | /
COCC(=O)Nc1ccc2c(c1)OC[C@@H](C)N(C(=O)c1cnccn1)C[C@@H](C)[C@@H](OC)CN(C)C2=O | / | / | / | / | / | .
C[C@@H]1CN([C@H](C)CO)C(=O)Cc2cc(NC(=O)CCN3CCOCC3)ccc2O[C@H]1CN(C)Cc1ccc(Cl)c(Cl)c1 | / | / | / | / | / | .
C[C@H](NC(=O)C[C@H]1C[C@@H]2c3cc(NC(=O)c4cccnc4)ccc3O[C@@H]2[C@@H](CO)O1)c1ccccc1 | / | / | / | / | / | .
CCOC(=O)c1ccc(Nc2ncnc3nc[nH]c23)cc1 | . | 55.9 | . | . | 120.8 | .
COc1cc2ccccc2cc1C(=O)Nc1nccs1 | . | ? | . | . | / | 76
O=C(C[C@@H]1C=C[C@H](NS(=O)(=O)c2ccccc2)[C@H](CO)O1)NCc1ccccc1F | / | / | / | / | / | .
Cc1ccsc1C(=O)OCC(=O)NC1CC1 | / | . | . | . | . | .
COc1ccc(O)c(-c2cc(-c3ccccc3Cl)[nH]n2)c1 | . | . | . | . | / | 74
CCN(CC)S(=O)(=O)c1cc(C(=O)Nc2ccc(Cl)cn2)ccc1C | . | / | . | . | 105 | .
c1ccc2c(-c3nnc(SCc4cn5ccccc5n4)o3)c[nH]c2c1 | 85.0 | / | . | . | . | .
Cc1onc(-c2c(Cl)cccc2Cl)c1NC(=O)NC1CCSC1 (stereo not drawn) | . | 34 | . | . | / | /
Cc1cccc(N=Cc2c(O)cc(C)oc2=O)c1 | . | . | . | . | . | /
CO[C@@H]1CN(C)C(=O)c2ccc(NC(=O)NC(C)C)cc2OC[C@@H](C)N(CC2CC2)C[C@@H]1C | / | / | / | / | / | .
C[C@H]1CN([C@@H](C)CO)C(=O)c2cc(NS(=O)(=O)c3cccs3)ccc2O[C@H]1CN(C)Cc1ccc(-c2ccccc2)cc1 | / | / | / | / | / | .
C[C@@H]1CCCCO[C@@H](CN(C)C)[C@@H](C)CN([C@@H](C)CO)C(=O)c2cc(NC(=O)Nc3ccc(F)cc3)ccc2O1 | / | / | / | / | / | .
O=C(NCCc1ccccc1)c1ccc(Br)o1 | . | . | . | . | ? | 49
CCCCCC#CCC#CCC#CCC#CCCCC(=O)O | 79.4 | / | . | . | / | .
C[C@@H]1CN([C@@H](C)CO)C(=O)c2cc(NC(=O)Nc3ccc4c(c3)OCO4)ccc2O[C@@H](C)CCCCO[C@@H]1CN(C)Cc1ccncc1 | / | / | / | / | / | .
Cc1ccc(NNC(=O)c2cc(C(C)(C)C)nn2Cc2ccccc2)cc1 | . | . | . | . | . | .
O=C(CCCc1nc2ccccc2s1)Nc1nccs1 | 92 | . | . | . | / | .
O=C(/C=C/Nc1ccc(F)c(F)c1)c1ccc(Br)cc1 | . | . | . | . | . | /
SMILES | PHOSPHO1 block | Wnt bcat act | A3A deaminase | APOBEC3G inh | MITF TRPM1 HTS | esBAF inh
O=C(COc1ccc(Cl)cc1Cl)NC1CC1 | / | . | / | / | / | /
Cc1ccc(OCC(=O)O/N=C(\N)c2ccccn2)cc1 | . | . | . | . | . | 46.4
CN(C)c1ccc(NC(=O)c2sc(SCC(=O)Nc3nccs3)nc2N)cc1 | 67.3 | 47.3 | . | . | . | 52.6
O=C(N/N=C\C=C\c1ccco1)c1cc(-c2ccc3ccccc3c2)n[nH]1 | . | 57 | . | . | . | /
CCOC(=O)c1cn(CC)c2ccc(Br)cc2c1=O | 78 | / | . | . | / | .
C/C(=C\C(=O)Nc1cc(C)on1)c1ccccc1 | . | / | . | . | 81.9 | ?
O=C(/C=C/NNC(=O)c1ccc(Cl)cc1)c1ccccc1 | . | . | . | . | . | /
CC[n+]1c(C)sc2c3ccsc3ccc21 | . | . | . | . | . | .
CNC(=O)c1sc(-c2ccc(Cl)cc2)nc1C | . | . | . | . | . | 68
Cc1cccc(-n2ncc3c(N(C)Cc4ccccc4)ncnc32)c1 | . | ? | . | . | . | 53
CCC(=O)Nc1ccc2c(c1)C(=O)N(C)[C@H]1CC[C@@H](CC(=O)NCCOC)O[C@H]1CO2 | / | / | / | / | / | .
Cc1c(OCc2ccc([N+](=O)[O-])cc2)ccc2c3c(c(=O)oc12)CCC3 | . | . | . | . | 112 | /
CC(=O)c1ccc(NC(=O)c2noc3c2CCC3)cc1 | . | . | . | . | . | .
COCC#Cc1ccc([C@H]2[C@@H](CO)N3CCCCN(S(=O)(=O)c4ccccc4F)C[C@@H]23)cc1 | / | / | / | / | / | .
C[C@H]1CN([C@@H](C)CO)C(=O)c2cccc(NS(=O)(=O)c3cn(C)cn3)c2O[C@@H]1CN(C)C(=O)Nc1cccc2ccccc12 | / | / | / | / | / | .
Nc1nc(CSC(=S)N2CCOCC2)nc(Nc2ccccc2)n1 | . | 45 | . | . | 118 | /
CC(C)COc1ccc(C(=O)Nc2ccccc2[N+](=O)[O-])cc1 | . | 79.6 | . | . | . | /
COc1ccccc1S(=O)(=O)N[C@H]1CC[C@H](CCn2cc(C3CCCCC3)nn2)O[C@@H]1CO | / | / | / | / | / | .
O=C(O)C(O)Cc1c[nH]c2ccccc12 (stereo not drawn) | . | . | . | . | . | .
Cc1ccc(S(=O)(=O)N[C@H]2CC[C@@H](CCNC(=O)C3CCC3)O[C@@H]2CO)cc1 | / | / | / | / | / | .
Cc1c(OCC(=O)N(C)C)ccc2c3c(c(=O)oc12)CCCCC3 | . | / | . | . | . | .
Cn1cc(/C=N/n2cnc3sc4c(c3c2=O)CCCC4)c2ccccc21 | 62.0 | . | . | . | / | /
Cc1cc2c(c(=O)n1C)C(Cc1ccccc1)C(C#N)=C(N)O2 (stereo not drawn) | . | . | . | . | / | 50.0
COc1cccc(S(=O)(=O)N2CC[C@@H]3[C@H]2c2cc(C4=CCCCC4)ccc2N(C)[C@H]3CO)c1 | / | / | / | / | / | .
NC(=O)c1ccc(NC(=O)C2CC(=O)N(c3ccc4c(c3)OCCO4)C2)cc1 (stereo not drawn) | / | . | . | . | . | .
O=C(COC(=O)c1ccccc1Br)NC1CCCC1 | . | . | . | . | . | 50
O=C(Nc1ccc2c(c1)OCCO2)c1cc2sccc2n1Cc1ccccc1 | . | . | . | . | . | 49
CN(c1ccc(C(=O)COC(=O)C2CC2)cc1)S(C)(=O)=O | / | . | . | . | 83.2 | .
O=C(C[C@@H]1CC[C@@H]2[C@H](COC[C@@H](O)CN2CC2CCOCC2)O1)NCc1ccc(Cl)cc1 | / | / | / | / | / | .
